This excerpt belongs to a sample that is enriched for hits.
HTT aggregate: qHTS Multiplex Assay to Identify Dual Action Probes in a Cell Model of Huntington: Aggregate Formation (GFP); Potency, µM (highest dose often 46.1 µM), most hits filed as inhibitors; 220,000 tested, 1.1% active; PC12 HttQ103-GFP aggregates, Acumen cytometry, 40 h; further: nearly all actives have a fitted effect of over 60% in size
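PC12 cells with ecdysone-inducible HTT exon1 Q103-GFP, induced by 100 nM tebufenozide, given compounds in a concentration series. GFP aggregates (1–25 um, 6 SD above background) counted in lysates by laser-scanning cytometry, 488 nm excitation.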
Epigenetic derep: Quantitative High-Throughput Screen for Regulators of Epigenetic Control; murine LDR cells, GFP reporter derepression, 30 h; Potency, µM (series often up to 53.9 µM), hits mostly activators; 280,000 tested, 0.2% active; further: nearly all actives have a fitted effect of over 60% in size
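Murine LDR cells carrying a silenced, genomically integrated CMV-driven GFP reporter were exposed to compound for 30 hours at 37 C. After PBS washes, GFP-positive cells (20–120 um objects) were counted by laser-scanning microplate cytometry.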
PINK1 expr mod: A Quantitative High throughput Screen to Identify Chemical Modulators of PINK1 Expression | PINK1 immunofluorescence, high-content cytometry, 24 h | Potency, µM (doses to about 76.6 µM), actives largely listed as activators | 410,000 tested, 0.2% active | AID 624263, 2012; active means well fitted activation curve with a large enough effect; inconclusive means small, poorly fitted or top-dose-only effect; cell line not stated here; further: nearly all actives have a fitted effect of over 65% in size
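Stable cell line, 250 cells/well, 12 h attachment; compounds pinned at 5 concentrations, 24 h; CCCP control. Fixed with nuclear dye, primary antibodies 12 h at 10 degrees C, secondary plus cell stain; laser-scanning cytometer read.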
HTT ATP protect: qHTS Multiplex Assay to Identify Dual Action Probes in a Cell Model of Huntington: Cytoprotection (ATP) | 230,000 tested, 0.14% active | Potency, µM (highest dose often 56.4 µM), actives largely listed as activators | PC12 HTT-Q103 induced, cytoprotection, ATP luminescence, 40 h | AID 1471, 2008; further: nearly all actives have a fitted effect of over 45% in size
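PC12 cells with ecdysone-inducible HTT exon 1 Q103-GFP, induced with 100 nM tebufenozide and co-treated with library compounds in a dose series (1536-well, 1500 cells/well). Cytoprotection read as ATP content by ATPlite luminescence.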
C127i cell count: Parental Cell Counter Screen Assay for Epigenetic Modulators: Hit Validation; shares compounds with Epigenetic derep; mouse c127i parental cells, fluorescent cell count, 30 h; Potency, µM, hits mostly activators; 60 tested, 20% active; AID 493065, 2011
HCC4017 viab: HCC4017 Cell Viability Secondary Assay for qHTS Assay for Epigenetic Modulators. Potency, µM (titrated, usually from 46.1 µM), actives largely listed as cytotoxic. 45 tested, 30% active. HCC4017 NSCLC viability, CellTiter-Glo ATP luminescence, 72 h. shares compounds with Epigenetic derep
H358 tox: H358 Cell Viability Secondary Assay for qHTS Assay for Epigenetic Modulators: Round 2. shares compounds with Epigenetic derep. H358 NSCLC viability, ATP luminescence, 72 h. Potency, µM (doses to about 46.1 µM), actives largely listed as cytotoxic. AID 493074, 2011. 45 tested, 30% active
Each line names hits and unclear results; the compound was inactive in the other large screens (follow-up assays come after a bar, where shown). Unless noted, the call rests on the fitted dose curve; in most records, active means well fitted curve in the direction sought with a large enough effect; inconclusive means small, poorly fitted or top-dose-only effect, or another doubt; inactive means no such curve, though single readings can be large; an effect the other way counts as inactive or inconclusive.

COc1ccccc1NS(=O)(=O)c1cc(NC(=O)c2ccc(Cl)nc2)ccc1Cl	HTT aggregate 25µM, PINK1 expr mod inconclusive
N=c1n(CC(=O)c2ccc([N+](=O)[O-])cc2)c2ccccc2n1Cc1ccccc1Cl	Epigenetic derep inconclusive (no result: HTT ATP protect) | C127i cell count inactive | HCC4017 viab 13µM | H358 tox inconclusive
N#Cc1c(NC(=S)NC(=O)c2ccccc2)sc2c1CCCC2	none
CC1(C)Cc2c(C#N)c(N3CCN(C(=O)c4ccco4)CC3)nc(-c3ccco3)c2CS1	none
Oc1ccc(N=Nc2n[nH]c(-c3ccc(Cl)cc3)n2)cc1	HTT aggregate 17.8µM
CCCC[n+]1c(/C=C/c2c(OC)cc(OC)cc2OC)ccc2ccccc21	PINK1 expr mod 5.6µM (no result: HTT aggregate, Epigenetic derep, HTT ATP protect)
O=C(N/N=C/c1cccc(F)c1)c1c(O)c2ccccc2[nH]c1=O	HTT aggregate inconclusive, PINK1 expr mod 2.8µM
CC1=C/C(=N\NC(=S)Nc2cccnc2)CC(C)(C)C1	HTT aggregate inconclusive, Epigenetic derep 6.3µM | C127i cell count inactive | HCC4017 viab inconclusive | H358 tox inactive
COc1ccc(Nc2nc3c(S(=O)(=O)c4ccccc4)nnn3c3ccc(Cl)cc23)cc1	Epigenetic derep inconclusive (no result: HTT aggregate, HTT ATP protect) | C127i cell count inactive
CCCC[n+]1c2ccccc2cc2ccccc21	none (no result: HTT aggregate, Epigenetic derep, HTT ATP protect)
CCCCC1C(=O)N(c2ccccc2)N(c2ccc(O)cc2)C1=O (centres undefined)	Epigenetic derep inconclusive, HTT ATP protect 2.24µM (no result: HTT aggregate)
NC(=S)n1[nH]c(-c2ccc([N+](=O)[O-])cc2)c(N=Nc2ccc(Cl)cc2)c1=O	HTT aggregate 7.9µM, PINK1 expr mod 11µM
O=C(c1nnsc1S(=O)(=O)c1ccc(Cl)cc1)N1CCOCC1	HTT aggregate 12.6µM, Epigenetic derep inconclusive
COc1ccc(C(=O)Nc2ccc(Cl)c(S(=O)(=O)Nc3ccccc3OC)c2)cc1	HTT aggregate inconclusive
COc1ccccc1OCC(=O)N/N=C/C=C/c1ccc([N+](=O)[O-])o1	HTT aggregate inconclusive, Epigenetic derep 10µM, PINK1 expr mod inconclusive | C127i cell count inactive | HCC4017 viab inconclusive | H358 tox 14µM
CC1=C(CC(=O)c2ccc(Cl)cc2)C(=O)c2ccccc2C1=O	HTT aggregate 3.5µM
CNc1nc(SCc2ccccc2Cl)nc2c1CCCC2	HTT aggregate 10µM, PINK1 expr mod inconclusive
O=[N+]([O-])/C(C=Nc1ccccc1O)=C\Nc1ccccc1O	Epigenetic derep inconclusive | C127i cell count inactive | HCC4017 viab inactive | H358 tox inconclusive
O=C1N/C(=N\N=C\c2ccc3ncccc3c2)SC1Cc1ccc(SC(F)F)cc1 (centres undefined)	none
COc1ccc(OC)c(Nc2cc(-c3ccccc3)nc(N)n2)c1	HTT aggregate 1.3µM
COc1cc(C2c3cc4c(cc3OC(N3CCCC3)C2C)OCO4)cc(OC)c1O (centres undefined)	none (no result: HTT aggregate, Epigenetic derep, HTT ATP protect)
Cc1ccc2c(C(=O)N3CCN(c4ccccc4)CC3)cc(-c3cccnc3)nc2c1C	HTT aggregate 10µM
O=C(Nc1nccs1)c1cccc(N2C(=O)c3cccc4c([N+](=O)[O-])ccc(c34)C2=O)c1	HTT aggregate inconclusive, Epigenetic derep 13µM
Cc1cc2c(N=O)c(NO)ccc2[nH]1	HTT aggregate inconclusive, Epigenetic derep 16µM
CC(/C=N/Nc1nc2ccccc2[nH]1)=C\c1ccccc1	none
Oc1ccc(/C=N/Nc2ncc(Br)cn2)c(O)c1	HTT aggregate 13µM
CCCCCCc1cc2cc(C(=O)NCc3ccccc3)c(=N)oc2cc1O	none
O=C(O)c1ccc(N=N/C(=N\Nc2ccc(C(=O)O)cc2)c2ccccc2)cc1	none (no result: HTT aggregate, Epigenetic derep, HTT ATP protect)
FC(F)(F)c1nnc2c(Sc3ccccn3)nc3ccccc3n12	HTT ATP protect 11µM (no result: HTT aggregate)
CCCCCCc1cc2cc(C(=O)Nc3ccccc3)c(=O)oc2cc1O	HTT aggregate 2.2µM, PINK1 expr mod inconclusive
Cn1cc(S(=O)(=O)Nc2cccc(F)c2)c(=O)n(C)c1=O	none
O=C(Nc1ccc(F)cc1)c1cc(S(=O)(=O)N2CCOCC2)cs1	none (no result: HTT aggregate, Epigenetic derep, HTT ATP protect)
CC(C)c1ccc(S(=O)(=O)c2cc3cc(Br)ccc3oc2=O)cc1	none
COc1ccc(CCNC(=O)c2ccc(CN3CCC(Cc4ccccc4)CC3)cc2)cc1OC	none
O=C1CN(C(=O)COC(=O)CCCOc2ccccc2)c2ccccc2N1	none
O=C(Nc1ccc(S(=O)(=O)Nc2nccs2)cc1)c1cccc(N2C(=O)c3ccccc3C2=O)c1	none (no result: HTT ATP protect)
COc1ccc(N(C(=O)CCl)C(C(=O)NC2CCCCC2)c2cccnc2)cc1 (centres undefined)	HTT aggregate 22.4µM
CN(C1CCCCC1)S(=O)(=O)c1ccc(NC(=O)CCC(=O)O)cc1	none
CCCC(=O)Nc1nc(C)c(-c2csc(Nc3cc(OC)ccc3OC)n2)s1	HTT aggregate inconclusive
C/C(Cn1nnc2ccccc21)=N\OC(=O)c1ccccc1C	none
CN(c1ccccc1)S(=O)(=O)c1nnc(NC(=O)c2ccccc2)s1	Epigenetic derep 7.1µM (no result: HTT aggregate, HTT ATP protect) | C127i cell count inactive | HCC4017 viab inactive | H358 tox inactive
O=C(C=Cc1ccccc1Cl)c1ccccc1	none (no result: HTT aggregate, Epigenetic derep, HTT ATP protect)
CC(NC(=O)Nc1nnc(C(F)(F)F)s1)(C(F)(F)F)C(F)(F)F	HTT aggregate 2.2µM, PINK1 expr mod inconclusive
CN(CCc1ccccc1)C(=O)c1cccc(NC(=O)Cc2cccc(NC(=O)C3CCN(C(=O)C4CCCC4)CC3)c2)c1	none (no result: HTT aggregate, Epigenetic derep, HTT ATP protect)
COc1ccc(S(=O)(=O)NCCc2sc(-c3ccccc3)nc2C)cc1OC	none (no result: HTT aggregate, HTT ATP protect)
O=C(Nc1ccc2oc(-c3ccncc3)nc2c1)c1ccc2c(c1)OCCO2	Epigenetic derep inconclusive, PINK1 expr mod inconclusive
O=C(CSc1cccc[n+]1[O-])c1ccccc1Br	Epigenetic derep 3.5µM | C127i cell count inactive | HCC4017 viab inactive | H358 tox inactive
CCn1c(Oc2ccc(F)cc2)nc2c1c(=O)n(C)c(=O)n2C	HTT aggregate 11µM
CC(C)c1cc(NC(=O)c2ccccc2)cc(C(C)C)c1O	HTT aggregate 11µM
CC(=O)Nc1cc(C(C)C)c(O)c(C(C)C)c1	none
O=C(NN1C(=O)c2ccccc2NC1c1ccc([N+](=O)[O-])o1)c1ccc([N+](=O)[O-])cc1 (centres undefined)	HTT aggregate inconclusive, Epigenetic derep 10µM | C127i cell count inactive | HCC4017 viab inconclusive | H358 tox inconclusive
